Shown are actives, neighbours in structure and some others; about 18% of the full set was active somewhere.
DT40 TDP1 no CPT – qHTS for Inhibitors of human tyrosyl-DNA phosphodiesterase 1 (TDP1): qHTS in cells in absence of CPT. 420,000 compounds, 15% hits. Potency, µM (series often up to 46.2 µM), for the others: at the highest dose activity change, negative = growth inhibition, most hits filed as inhibitors. DT40 Tdp1-/- hTDP1 cells, no CPT, ATP luminescence, 48 h; further: potency means the concentration at half of the fitted maximal effect; on the % scale 0 is the no-effect control and ±100 the full control effect; nearly all actives have a fitted effect of over 55% in size
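No-CPT arm: Tdp1-/-;hTDP1 DT40 cells (400/well) plus compounds, incubated ≥48 hr at 37 °C. Readout CellTiter-Glo luminescence.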
TGFb inhibitor – qHTS for Inhibitors of TGF-b. HepG2 CAGA-GFP TGF-b/SMAD3 reporter, GFP fluorescence, 18 h; TGF-beta stimulated, 500 pg/mL final. Potency, µM (doses to about 46.1 µM), for the others: at the top dose activity, negative = inhibition, actives largely listed as inhibitors. 410,000 compounds, 1.2% hits. AID 588855, 2011; further: potency means the concentration at half of the fitted maximal effect; on the % scale 0 is the no-effect control and ±100 the full control effect; nearly all actives have a fitted effect of over 65% in size
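GFP signal (ex488/em500-530) from TGF-beta-stimulated HEPG2 CAGA-GFP cells, 500 pg/mL final, 18 h at 37 degrees C in DMEM plus 1% FBS, normalized to unstimulated and DMSO-stimulated controls.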
IL1B secr inh – qHTS for Inhibitors of Inflammasome Signaling: IL-1-beta AlphaLISA Primary Screen; THP-1 LPS/ATP IL-1B secretion, AlphaLISA, 16 h; stronger effect = lower value; activity change, % at 57.5 µM; 360,000 compounds, 4.7% hits; in the data active means activity change below about -50%; inconclusive means mostly about -30% to -49%; further: on the % scale 0 is the no-effect control and ±100 the full control effect
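Secreted IL-1B measured by AlphaLISA bead assay after 16 h compound exposure of THP-1 cells; compounds (final up to 57.5 uM) added 1 h before LPS (250 ng/mL) and ATP (1.25 mM) stimulation; lower signal means less secretion.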
DT40 TDP1 CPT – qHTS for Inhibitors of human tyrosyl-DNA phosphodiesterase 1 (TDP1): qHTS in cells in presence of CPT; chicken DT40 Tdp1-/-;hTDP1 cells + 20 nM CPT, ATP luminescence, 48 h; Potency, µM (series often up to 46.2 µM), for inactives: at the top dose activity change, negative = growth inhibition, most hits filed as inhibitors; 420,000 compounds, 12% hits; further: potency means the concentration at half of the fitted maximal effect; on the % scale 0 is the no-effect control and ±100 the full control effect; nearly all actives have a fitted effect of over 55% in size
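Cell growth measured by CellTiter-Glo luminescence after a minimum 48 h, 37 C compound exposure with 20 nM CPT in Tdp1-knockout DT40 cells stably expressing hTDP1, seeded 400/well; qHTS titration format.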
HepG2 viability – qHTS for Inhibitors of TGF-b: Cytotox Counterscreen; HepG2 CAGA-GFP viability, ATP luminescence, 18 h; Potency, µM (highest dose often 46.1 µM), for inactives: at the top dose activity change, negative = cytotoxicity, hits mostly cytotoxic; 410,000 compounds, 0.76% hits; AID 588856, 2011; further: potency means the concentration at half of the fitted maximal effect
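HepG2 CAGA-GFP cells (1000/well, DMEM with 1% FBS) received compound, then TGF-beta at 500 pg/mL final, and were incubated 18 hours at 37 degrees C. Viability was read by CellTiter-Glo luminescence. Media-only wells were set as complete cell-killing and DMSO as no toxicity.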
TDP1 inh – qHTS Assay for Inhibitors of Tyrosyl-DNA Phosphodiesterase (TDP1); 350,000 compounds, 0.28% hits; Potency, µM (series often up to 130 µM), for inactives: at the top dose activity change, negative = inhibition, usual class: inhibitors; AID 485290, 2010; recombinant TDP1, AlphaScreen DNA substrate cleavage; Tyrosyl-DNA phosphodiesterase 1 (Homo sapiens), Q9NUW8; further: potency means the concentration at half of the fitted maximal effect; on the % scale 0 is the no-effect control and ±100 the full control effect; nearly all actives have a fitted effect of over 40% in size
Target sequence (Q9NUW8 whole entry, looked up): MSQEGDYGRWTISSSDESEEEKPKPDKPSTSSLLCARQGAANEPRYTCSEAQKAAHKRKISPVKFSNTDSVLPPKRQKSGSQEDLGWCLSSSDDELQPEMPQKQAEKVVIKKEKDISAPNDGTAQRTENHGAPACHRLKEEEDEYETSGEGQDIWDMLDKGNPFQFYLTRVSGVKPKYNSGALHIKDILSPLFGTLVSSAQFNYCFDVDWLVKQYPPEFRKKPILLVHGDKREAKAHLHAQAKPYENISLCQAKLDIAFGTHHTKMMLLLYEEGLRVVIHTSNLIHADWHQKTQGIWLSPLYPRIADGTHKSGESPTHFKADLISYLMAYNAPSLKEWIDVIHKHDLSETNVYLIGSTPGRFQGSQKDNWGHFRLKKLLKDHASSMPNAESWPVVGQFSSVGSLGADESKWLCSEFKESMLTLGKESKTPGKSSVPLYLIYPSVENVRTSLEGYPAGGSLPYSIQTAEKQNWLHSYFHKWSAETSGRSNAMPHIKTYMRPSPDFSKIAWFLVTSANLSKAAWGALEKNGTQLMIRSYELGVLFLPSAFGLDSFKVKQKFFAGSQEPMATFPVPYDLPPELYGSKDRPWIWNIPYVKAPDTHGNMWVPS
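Steps: enzyme plus compound, 15 min RT; add biotin/phosphotyrosine-FITC oligonucleotide (15 nM final), react 5 min; add donor/acceptor beads (10 ug/ml final), 10 min; read AlphaScreen. Tdp1 at 1 nM final.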
* marks the source's active call; other numbers are inactive results; ? = inconclusive; · = not tested or not shown; [ ] = remark or other dose. Unless noted, the call rests on the fitted dose curve; in most records, active means well fitted curve in the direction sought with a large enough effect; inconclusive means small, poorly fitted or top-dose-only effect, or another doubt; inactive means no such curve, though single readings can be large; an effect the other way counts as inactive or inconclusive.

SMILES	DT40 TDP1 no CPT	TGFb inhibitor	IL1B secr inh	DT40 TDP1 CPT	HepG2 viability	TDP1 inh
Cc1ccccc1C(=O)c1cccn1CC(=O)NCCN1CCN(c2cccc(C)c2C)CC1	8.2µM*	?	?	16µM*	13µM*	5%
COc1cc(-c2nc3ccccc3nc2-c2ccc(O)c(OC)c2)ccc1O	?	-18%	0	?	-31%	·
CN1C(=O)C2(c3ccccc31)N(c1cccc(F)c1)C(=O)CS2(=O)=O (stereo not given)	-2%	-1%	·	1%	-20%	3%
COc1ccc(/C=N/NC(=O)C2c3ccccc3-c3ccccc32)cc1	21µM*	-1%	6	?	-3%	5%
Nc1nc(SCc2ccccc2[N+](=O)[O-])c2ncn(Cc3ccccc3)c2n1	?	-12%	-21	?	-36%	·
CCCCCOC(=O)CSc1nc2sc3c(c2c(=O)n1-c1ccccc1)CC(C)(CC)OC3 (stereo not given)	?	-17%	·	?	3%	3%[12.3 µM]
OCCCn1c(-c2ccc(F)cc2)csc1=Nc1ccc(F)cc1	15µM*	?	·	9.2µM*	-40%	14%
COc1cccc2sc(=NC(=O)c3ccc(S(=O)(=O)N4CCCCC4)cc3)n(C)c12	-9%	-3%	·	-28%	-8%	7%
Cc1ccccc1CSc1nc2cccnc2n1Cc1ccc(C(=O)NCCc2cccs2)cc1	16µM*	-24%	·	13µM*	-36%	7%
CSc1ccc(CN(C)C(=O)c2cc(S(=O)(=O)NCc3ccccc3)ccc2C)cc1	21µM*	-28%	?	?	-1%	·
O=C(Nc1ccc(S(=O)(=O)NC2=NCCCCC2)cc1)c1ccc2ccccc2n1	?	19%	-14	?	3%	3%
COc1cc(N/N=C/c2ccc(N(C)C)cc2)ncn1	?	-25%	8	-30%	-7%	4%
NC(=S)NN=C1c2ccccc2-c2c(F)c(F)c(F)c(F)c21	12µM*	?	-111*	7.3µM*	-34%	·
COc1ccc(CN(C(=O)c2cc(=O)c3cc(C)cc(C)c3o2)C2CCS(=O)(=O)C2)cc1 (stereo not given)	?	0%	48	-18%	0%	3%
O=C(NCCN1CCOCC1)c1cc(-c2ccco2)on1	15µM*	-27%	3	15µM*	-24%	7%[56.1 µM]
COc1ccc2cc(C3CC(c4cccs4)=NN3S(C)(=O)=O)c(Cl)nc2c1 (stereo not given)	?	6%	-17	16µM*	-4%	3%
CC1(C(=O)Nc2cccc(C(F)(F)F)c2)Cc2c(-c3ccc4c(c3)OCO4)ccnc2O1 (stereo not given)	18µM*	?	35	?	-30%	·
CC1=NOC2(C1)N(C)c1ccccc1C2(C)C (stereo not given)	-2%	11%	0	-5%	-7%	-2%
CCOC(=O)c1ccccc1NC(=O)C(=O)Nc1ccc2nc3n(c(=O)c2c1)CCCCC3	-18%	16%	·	5%	5%	-3%
Cc1cccc(/C=C2/Sc3ccc(C(=O)NCCCN4CCOCC4)cc3NC2=O)c1	·	·	·	·	·	3%
Cc1ccc(-c2onc(C)c2C)cc1S(=O)(=O)N1CCc2ccccc21	23µM*	?	·	13µM*	-28%	0%
CN1CCN(c2nc(-c3ccc(N(C)C)cc3)nc3ccccc23)CC1	?	·	·	?	·	-8%[56.1 µM]
CC(=O)C12CCCCC1CC1[C@@H]3CC(C)C4=CC(=O)CC[C@]4(C)C3CC[C@@]12C (stereo not given in full)	15µM*	-4%	11	?	-15%	·
COc1ccc(NC(=O)N(Cc2cc3cc(OC)c(OC)cc3[nH]c2=O)CC2CCCO2)cc1 (stereo not given)	?	-4%	-9	?	-25%	-1%
C=CCn1c(=N)n(CC(=O)c2ccccc2)c2ccccc21	?	-29%	?	?	3%	·
SMILES	DT40 TDP1 no CPT	TGFb inhibitor	IL1B secr inh	DT40 TDP1 CPT	HepG2 viability	TDP1 inh
Cc1ccc(NC(=O)CNC(=O)c2ccc(Br)o2)nc1	-5%	?	0	-11%	3%	9%[0.505 µM]
CCOC(=O)N1CCc2c(sc3nc(SC(C)C)n(N)c(=O)c23)C1	23µM*	0%	-23	9.2µM*	-21%	-3%
O=C(/C=C/c1ccc(Br)cc1)c1ccc(NC2=NCCCS2)cc1	?	?	-65*	9.2µM*	-99%	-7%
CC(C)Oc1cccc(C(=O)N/N=C/c2coc3ccccc3c2=O)c1	12%	-7%	4	-19%	-5%	1%
O=[N+]([O-])c1ccc(N2CCc3ccccc3C2)nc1	?	-9%	9	-26%	-12%	3%
CCN1CSC(=S)N(Cc2ccccc2)C1	4.6µM*	-19%	-100*	2.6µM*	-11%	·
CN1CCN(CCCNC(=O)c2ccc(/C=C3/Sc4ccccc4N(Cc4cccc(Cl)c4)C3=O)cc2)CC1	?	?	-4	?	-125%	5%
COc1ccc(CNc2ncc(-c3ccc(F)cc3)n2C)cc1OC	23µM*	17%	-12	?	-12%	·
Cc1ccc2c(/C=C/c3ccc(N(C)C)cc3)ccnc2c1C	?	?	·	13µM*	-48%	·
O=C(CCN1C(=O)/C(=C\c2ccccc2)SC1=S)N1CCCCC1	10µM*	-12%	-100*	9.2µM*	-5%	0%
COc1ccc(CC(=O)OCC(=O)Nc2ccc(Br)cc2)cc1	-2%	?	1	-6%	-33%	-5%
COc1ccccc1NS(=O)(=O)c1cc(NC(=O)c2cccs2)ccc1N1CCCCC1	15µM*	?	7	16µM*	-22%	1%
O=C(Cn1nc2sc3ccccc3n2c(=O)c1=O)c1ccc(Cl)cc1	-21%	25%	36	-11%	29%	5%
Cc1ccccc1NC(=O)/C(C#N)=C/c1ccccc1C(F)(F)F	?	-28%	-72*	-22%	-39%	3%

Screening data (PubChem BioAssay)
